Assay outcomes from PubChem.
ROC1-CUL1 inh = inhibitors of human ROC1-CUL1 ubiquitin ligase activity; in vitro K48 di-Ub FRET, acceptor:donor ratio, 45 min; inhibition, % at 10 µM; AID 1347404; 140,000 compounds, 0.6% hits; P62877+Q13616; in the data active means inhibition above about 25%
* hit, by the source's call. This is one part of a sample in which hits are shown more often than they occur.

SMILES	ROC1-CUL1 inh
O=C(Nc1cc(Cl)ncn1)NC1(C(F)(F)F)Oc2ccccc2O1	0.6
CS(=O)(=O)c1ccccc1C(=O)O	4.1
COc1ccc(/C=N/Nc2nc3c(s2)CCCC3)cc1	55.0*
C(/C=C/c1cccc2ccccc12)=C\c1ccccc1	-5.3
Cc1ccc(NC(=O)c2cccc3c2C(=O)c2ccccc2-3)cc1	2.2
NC(=S)N/N=C/c1cc(Cl)ccc1[N+](=O)[O-]	0.0
Cc1ccc(C2=C/C(=C\c3c(Cl)cccc3Cl)C(=O)O2)cc1	2.3
COc1ccc(N2CCN(C(=O)c3csc(C)c3)CC2)cc1	-1.4
CC(C)(O)C(=O)/C=C/c1cccc2ccccc12	53.9*
COc1ccc2[nH]c3[nH]cnc(=S)c3c2c1	-8.4
COc1ccc2c(c1)C(=O)Cc1ccccc1O2	67.4*
CCCC12CN3CC(C)(CN(C1)C3c1c[nH]c3ccccc13)C2=O (centres undefined)	-0.7
O=C1Nc2ccc(Br)cc2/C1=C/c1cc(O)c(O)c(Br)c1	65.7*
COc1cc(/C=C2\C(=O)NC(=O)N(c3cc(C)cc(C)c3)C2=O)cc(Br)c1O	6.9
COc1ccc(C(=O)Nc2ccc3nsnc3c2)cc1OC	-8.9
CCC(CC)C(=O)Nc1ccccc1C(=O)OC	3.0
N=C1CC(=O)N2C(=N1)SCC2CS(=O)(=O)c1ccccc1 (centres undefined)	7.4
CC(C)C1=C(Cl)C(=O)C(C)(Cl)C(Cl)C1=NS(=O)(=O)c1ccccc1 (centres undefined)	5.2
Cc1cccc(N=C2NC(=O)/C(=C\c3ccc(OCc4ccccc4)cc3)S2)c1	-0.7
CN1C(=O)C(=Cc2cc([N+](=O)[O-])cc([N+](=O)[O-])c2O)C(=O)N(C)C1=O	3.0
CC(/C=C1\SC(=S)N(NC(=O)c2cccc(O)c2)C1=O)=C\c1ccccc1	-4.6
O=C(/C=C/c1cc[n+](CC(=O)c2ccc3cccc4c3c2CC4)cc1)c1ccc2cccc3c2c1CC3	86.8*
CC(C)C(C(=O)O)N1C(=O)/C(=C\c2ccco2)SC1=S (centres undefined)	101.9*
CCCCCCCCCC(=O)OC(C)CN(C)CC/C=C1/c2ccccc2CSc2ccccc21 (centres undefined)	-7.9
Fc1ccc(-c2cc(-c3ccccc3)nc(-n3cccn3)n2)cc1	-2.3
SMILES	ROC1-CUL1 inh
c1ccc2c(c1)cc(N1CCCC1)c1ccccc12	89.7*
CCc1ccc(/C=C2\C(=O)NN(c3ccc(C)cc3)C2=O)cc1	45.3*
Cc1nc2cc(NC(=O)N3CCN(c4ccccc4)CC3)ccc2o1	-7.0
O=C1C=CC([N+](=O)[O-])=CC(C(=O)/C=C/c2ccccc2)C1=O (centres undefined)	82.5*
Oc1c(C(Nc2ccc(Cl)cc2)c2ccccn2)ccc2cccnc12 (centres undefined)	2.2
CCOC(=O)c1c(NC(NC(=O)c2ccc(Cl)cc2)(C(=O)OC)C(F)(F)F)sc(-c2ccccc2)c1C (centres undefined)	12.5
COCCOc1ccc(C(=O)Nc2cccc(Cl)c2)cc1	5.0
CNC(=O)C(C)Oc1ccccc1OC (centres undefined)	2.6
O=C1COc2ccc(S(=O)(=O)N3CCc4ccccc43)c3c2N1CCC3	-11.1
CCOc1cc(/C=C2/C(=O)NN(c3ccc(Cl)cc3)C2=O)cc(I)c1OC	38.7*
O=C(Nc1ccc(-c2nc3cc(NC(=O)c4ccc(Cl)cc4)ccc3o2)cc1)c1ccc(Cl)cc1	-2.4
CC(C)(O)C(=O)/C=C/c1ccccc1	13.0
CC1SC(=O)CC1C1(C)C=CC(=O)S1 (centres undefined)	2.3
O=C1CC=NC(Sc2ncccc2[N+](=O)[O-])=N1	-0.7
COC(=O)CN1c2ccccc2N=C2CC(C)(C)CC(=O)C2C1c1ccc(OC)cc1 (centres undefined)	5.9
COc1ccc(-c2nnc(SCC(=O)N3CCOCC3)nc2-c2ccc(OC)cc2)cc1	4.7
CN(CCC(=O)/C=C/c1cccc(F)c1)CCc1ccc2c(c1)OCO2	49.6*
COC(=O)c1ccc2ncccc2c1	-16.5
Cc1cc(OCCOc2ccc(Cl)cc2/C=C2\C(=O)NN(c3ccccc3)C2=O)ccc1Cl	49.1*
CCCCCC(=O)N1c2ccccc2C(C)(c2ccccc2)CC1(C)C (centres undefined)	6.9
CC1=C(C(=O)OCc2ccccc2)C(c2ccccc2Cl)N2C(=O)CCSC2=N1 (centres undefined)	-13.9
Cc1cccc2c1OC(=O)C(C(c1ccc(N(C)C)cc1)C1C(=O)Oc3c(C)cccc3C1=O)C2=O (centres undefined)	91.6*
O=C1C=Cc2ccc(N3CCOCC3)c3cccc1c23	-5.8
C#CCOc1ccc(/C=C2\C(=O)N(c3ccc(S(N)(=O)=O)cc3)N=C2C(F)(F)F)cc1OCC	-0.8
COC(=O)c1cccc(-n2c(C)cc(/C=C3\SC(=O)N(Cc4ccc(F)cc4)C3=O)c2C)c1	-1.6
SMILES	ROC1-CUL1 inh
COC(=O)C1C(=O)C(C(=O)OC)C(c2ccc(C)cc2)C(C#N)(C#N)C1c1ccc(C)cc1 (centres undefined)	-7.7
Cc1cccc2c(C(=O)O)cc(-c3ccccc3O)nc12	29.3*
O=C(/C=C/c1c(Cl)cccc1Cl)Nc1ncccn1	-2.8
CCC(O)c1nc2ccccc2n1Cc1ccc(F)cc1 (centres undefined)	-1.2
O=C(Nc1nonc1-c1nc2ccccc2s1)C(F)(F)F	0.8
Cc1ccc(NC(=O)CSc2nnc(-c3ccc(C)cc3)n2N)cc1	-4.7
